# High-throughput results from PubChem BioAssay.
# Hits are enriched below; roughly 1.3% of the tested compounds scored in any of these assays.
# Rce1 inh = yeast Rce1p protease inhibitors, primary screen, biochemical, fluorescence, cell-free homogeneous; CAAX prenyl protease 2 (Saccharomyces cerevisiae (strain ATCC 204508 / S288c)), Q03530; yeast membranes, quenched prenylated peptide cleavage fluorescence; calls only; 0.27% of 290,000 active;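 active means fall in fluorescence gain of 50% or more versus controls, with final raw signal at or below 3038400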
# Target sequence (Q03530 whole entry, looked up): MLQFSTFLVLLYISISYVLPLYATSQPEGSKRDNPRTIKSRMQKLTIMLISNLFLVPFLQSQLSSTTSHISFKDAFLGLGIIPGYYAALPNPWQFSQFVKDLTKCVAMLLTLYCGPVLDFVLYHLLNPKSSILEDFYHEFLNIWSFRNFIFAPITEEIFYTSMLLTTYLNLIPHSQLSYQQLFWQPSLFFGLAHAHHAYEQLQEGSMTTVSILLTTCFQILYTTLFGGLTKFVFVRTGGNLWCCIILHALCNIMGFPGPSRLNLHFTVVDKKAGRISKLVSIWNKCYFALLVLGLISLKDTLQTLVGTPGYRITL
# PGC1a acetyl inh = inhibitors of PGC1a acetylation signal, primary screen, cell-based, U2OS, AlphaScreen, inhibitor mode; AlphaScreen anti-acetyl-lysine; with virally co-expressed GCN5 acetyltransferase; inhibition, % at 15.6 µM; 0.17% of 350,000 active;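 active means every replicate shows inhibition of at least 40%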
# HIF activator = HIF pathway transcriptional activators, primary screen, cell-based, U2OS HRE-luciferase, luminescence. 0.32% of 300,000 active. AID 1910, 2009. activation, % at 7.5 µM (by protocol). U2OS HRE-luciferase reporter; normalized: DMSO 0%, desferrioxamine 100%;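 active means mean activation of at least 10% of the iron chelator positive control signal, with at least half of replicates also reaching 10%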
# Statin myotox sup = suppressors of statin myotoxicity in C2C12 myotubes, primary screen, cell-based, single point, plate reader | C2C12 myotubes + simvastatin, ATP luminescence, 48 h; scaled: DMSO 0, geranylgeraniol control 100 | rescue of ATP level, % at 7.49 µM | 0.78% of 330,000 active | AID 602340, 2012;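 active means mean ATP rescue above about 67%, or every replicate alone reaching that limit, limit read from the data, passing the limit was not always enough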;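 further: myotubes were challenged with 10 µM simvastatin during compound exposure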
# AI-2 QS modul = Vibrio harveyi AI-2 quorum sensing modulators, primary screen, JMH597 strain, luminescence/OD600 ratio | AID 2094, 2009 | 0.4% of 300,000 active | activity change, % at 7.5 µM | Vibrio harveyi JMH597 AI-2 luminescence/OD600 ratio, 9 h; hits give low values; strain lacks LuxN and CqsS sensors; 0 = neutral-control median; in the data active means activity change below about -75%, passing the limit was not always enough;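 further: luminescence divided by OD600 gain over 9 h not by final OD600 alone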
# A number is an active result; 0 = inactive; ? = inconclusive; - = no result shown; + = active, no number; ! = a repeat was not active.
SMILES,Rce1 inh,PGC1a acetyl inh,HIF activator,Statin myotox sup,AI-2 QS modul
O=[N+]([O-])c1cc(-c2ncccn2)c([N+](=O)[O-])s1,0,61,0,0,0
CCc1ccc(OCC(=O)NNC(=O)c2cc3ccccc3o2)cc1,0,0,0,81.0,0
CCOC(=O)c1ccc(-c2c(C(=O)OCC)oc3cc(O)c(CC)cc3c2=O)o1,0,0,0,100,0
CCC(=O)N1CC2(C1)CN(C(=O)NC1CCCC1)[C@H](CO)c1c2c2ccc(OC)cc2n1C,-,0,-,-,-
CCCCNC(=S)NNC(=O)CCn1cc(C)cn1,+,-,0,-,0
CC(C)CC(C(=O)Nc1oc(-c2ccco2)c(-c2ccco2)c1C#N)N1C(=O)c2ccccc2C1=O (configuration not stated),0,0,0,117,0
CN(C)C(=O)C[C@H]1CC[C@@H]2[C@H](COC[C@@H](O)CN2C(=O)c2ccncc2)O1,-,0,-,0,-
CCOc1ccc(-c2noc(CCC(=O)NC)n2)cc1OCC,0,0,0,95,0
O=C(NC(CSCc1ccccc1)C(=O)N/N=C/c1ccc(O)cc1O)c1ccc([N+](=O)[O-])cc1 (configuration not stated),0,0,42,0,0
C=C(C)C1CC=C(C)/C(=N/NC(=O)c2ccc(NC(=O)CC)cc2)C1 (configuration not stated),0,0,0,119,0
CC1(C)CC(NC(=O)CCC2CCCC2)CC(C)(C)N1,0,0,?,105.9,0
Cc1ccc(NC(=S)N(CCN(C)C)Cc2cc3cccc(C)c3[nH]c2=O)cc1,0,0,0,114,0
CCOC(=O)CCCCC(=O)c1[nH]c(=O)[nH]c1CSc1nc2ccccc2[nH]1,0,0,-,95,0
COc1ccccc1Oc1c(C)oc2c(CN3CCN(CCO)CC3)c(O)ccc2c1=O,+,-,0,-,0
COCC(=O)N1CCC2(CC1)CN(C(=O)Nc1ccccc1F)[C@H](CO)c1[nH]c3cc(OC)ccc3c12,-,0,-,-,-
O=C(CN1CCOCC1)NCC[C@H]1CC[C@H](NC(=O)Nc2ccc(C(F)(F)F)cc2)[C@H](CO)O1,-,0,-,0,-
O=C(C1CCCC1)N1CC[C@@H]2[C@H]1c1cc(C3=CCCCC3)ccc1N[C@@H]2CO,-,0,-,-,-
O=C(CN1C(=O)COc2ccc(Cl)cc21)Nc1ccc2c(c1)OCCO2,0,0,82,0,0
C[C@@H]1CN([C@@H](C)CO)C(=O)c2cc(NC(=O)NC3CCCCC3)ccc2O[C@@H]1CN(C)Cc1ccc(-c2ccccc2)cc1,-,0,-,-,-
COc1cc(/C=C/C(=O)c2ccc([N+](=O)[O-])o2)ccc1O,0,-,0,0,-175
O=C(NC(=S)Nc1ccc(F)c(Cl)c1)C1CC1,0,0,0,-,-78
COc1ccccc1-c1ccc2c(c1)O[C@H](CN(C)CC1CC1)[C@H](C)CN([C@H](C)CO)S2(=O)=O,-,0,-,0,-
C[C@@H](NCCc1ccc(O)cc1)[C@@H](O)c1ccc(O)cc1,0,0,0,0,0
COc1ccc(-c2cc(C(=O)NCCCN3CCCC3=O)c3ccccc3n2)cc1,+,0,0,0,0
Cc1ccc(O)c(NC(=O)c2ccc3c(c2)C(=O)N(Cc2ccco2)C3=O)c1,0,-,32,-,0
SMILES,Rce1 inh,PGC1a acetyl inh,HIF activator,Statin myotox sup,AI-2 QS modul
O=C(CCNC(=O)c1ccc(Cl)cc1)NCC(c1ccco1)N1CCCCC1 (configuration not stated),0,0,0,0,0
CCC(=O)Nc1ccc2c(c1)OC[C@@H](C)N(Cc1ccccn1)C[C@H](C)[C@H](OC)CN(C)C2=O,-,0,-,0,-
Cc1ccc(S(=O)(=O)N2CCOC23CCN(C(=O)c2ccc(Cl)cc2Cl)CC3)cc1,0,-,0,0,0
NS(=O)(=O)c1ccc(CCNCC(=O)N2CCC(Cc3ccccc3)CC2)cc1,0,0,0,85,0
O=C(C[C@H]1CC[C@@H]2[C@H](COC[C@H](O)CN2CCC(F)(F)F)O1)NCc1ccc(Oc2ccccc2)cc1,-,0,-,72,-
Cc1ccccc1-c1ccc([C@H]2[C@@H](CO)N3CCCCN(Cc4cccnc4)C[C@H]23)cc1,-,0,-,0,-
COc1ccc(S(=O)(=O)Nc2cc(C(=O)NCCC(C)C)ccc2N2CCOCC2)cc1,0,0,0,93,0
O=C(NC(=S)Nc1ccccc1N1CCCC1)c1cccs1,0,51,0,-,0
c1ccc2c(c1)nc(-c1ccncc1)n2CCNc1nc(CN2CCCCC2)cs1,0,0,0,88,0
CCCCNC(=O)CN1C(=O)COc2ccc(S(=O)(=O)N3CCCCCC3)cc21,0,0,46,0,0
O=[N+]([O-])c1ccc(N2CCCCC2)s1,-,0,0,125,0
CO[C@@H]1CN(C)C(=O)c2ccc(NC(C)=O)cc2OC[C@H](C)N(C(=O)CN(C)C)C[C@@H]1C,-,0,-,0,-
C[C@H]1CN([C@@H](C)CO)C(=O)c2cc(/C=C/c3ccccc3)cnc2O[C@@H]1CN(C)C(=O)CN1CCOCC1,-,0,-,0,-
COCC(=O)N1CC2(C1)[C@H](c1ccc(-c3ccccc3)cc1)[C@@H](CO)N2C(=O)COC,-,0,-,-,-
Oc1ccccc1N=N/C(=N/Nc1ccccc1O)c1ccccc1,0,-,0,0,0
CCC1(CC)C(=O)NC(=O)NC1=Nc1cccc(OC)c1,0,0,0,117,0
Cc1ccc(S(=O)(=O)N2CCN(C(=O)C3Cc4ccccc4CN3C(=O)c3ccco3)CC2)cc1 (configuration not stated),0,0,0,98,0
CN(C)C(=O)c1cccc(-c2ccc3c(c2)[C@@H]2[C@@H](CCN2S(=O)(=O)c2ccccc2)[C@@H](CO)N3)c1,-,0,-,0,-
O=CN1CCC(=O)N(Cc2ccccc2)c2ccccc21,0,0,0,109.4,0
COC(=O)NC(=C(Cl)Cl)S(=O)(=O)c1ccccc1,-,0,-,147,-
COc1ccccc1NC(=O)/C=C1\SCC(=O)N1C,0,93,0,-,0
O=C(Nc1ccc2nc(-c3cccnc3)[nH]c2c1)C1CCCCC1,0,0,0,0,0
C[C@H](CO)N1C[C@H](C)[C@@H](CN(C)Cc2ccccc2F)Oc2ncc(Br)cc2C1=O,-,64!,-,0,-
CN(C)C(=O)C[C@@H]1CC[C@@H]2[C@H](COc3ccc(NC(=O)C4CCCC4)cc3C(=O)N2C)O1,-,0,-,-,-
O=C1CCc2ccccc2N1Cc1ccccc1,0,0,0,0,0
SMILES,Rce1 inh,PGC1a acetyl inh,HIF activator,Statin myotox sup,AI-2 QS modul
O=C1C(SC(F)(F)C(F)F)=C(C(F)(F)F)OC2C3C=CC(C3)C12 (configuration not stated),0,0,0,106.7,0
COc1ccc(NC(=O)N(C)C[C@H]2Oc3ccc(NS(=O)(=O)c4c(C)noc4C)cc3C(=O)N([C@H](C)CO)C[C@@H]2C)cc1,-,0,-,124,-
COc1ccc2oc(=O)cc(CN3CCN(Cc4ccc(OC)c(OC)c4OC)CC3)c2c1,0,0,0,123,0
C[C@H](CO)N1C[C@H](C)[C@@H](CN(C)Cc2ccc(C(=O)O)cc2)Oc2ccc(NC(=O)Nc3ccc4c(c3)OCO4)cc2CC1=O,-,0,-,0,-
Nc1nc(N)nc(-c2ccc([N+](=O)[O-])o2)n1,-,0,-,0,-
COc1cccc(C(=O)Nc2ccc3c(c2)OC[C@@H](C)N(C(C)=O)C[C@H](C)[C@H](OC)CN(C)C3=O)c1,-,0,-,0,-
CC(C)CNC(=O)COc1cccc(C(=O)NCc2ccccc2)c1,+,-,0,-,0
